About 8,800 targets were measured; listed, in parts, are those with a hit and a random draw of the rest. About 0.5% of all pairs of compound and target were hits. A number with no mark means an inactive call.
How the values were obtained:
Test in all cases: log2 fold change, soluble protein after heating vs DMSO (PISA); higher = thermal stabilisation; K562 lysate, 10 uM; active = over 0.2 and 3.5 SD of the protein, either way, in both replicates (recomputed)
erlotinib = compound: C#Cc1cccc(Nc2ncnc3cc(OCCOC)c(OCCOC)cc23)c1 [erlotinib]
Method in brief: (§1)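 The values are log-two fold changes in thermal stability compared with solvent controls and come from duplicates. They were obtained by TMTpro 16plex LC-MS/MS, with channel sums equalised, on the supernatant after 21,000xg for 90 min. That supernatant came from crude K562 extract at 1 mg/mL protein treated with 10 μM compound for 30 min, heated for 3 min across 48°C-58°C, pooled and brought to 0.5% NP-40 at 4°C.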

[1] = compound: C/C(=N\NC(=O)C1=CC(=CC=C1)S(=O)(=O)N2CCOCC2)/C3=C(C=CC(=C3)Cl)O
Method in brief: as §1

[2] = compound: C1=CC(=CC=C1C2=NC3=C(N2)C=C(C=C3)C(=O)N)OC4=CC=C(C=C4)Cl
Method in brief: as §1

[3] = compound: C1=CC2=C(C=CC(=C2)/C=C\3/C(=O)NC(=NCC4=CC=CS4)S3)N=C1
Method in brief: as §1

[4] = compound: C1=CC2=NC=CN=C2C=C1/C=C/3\C(=O)NC(=O)S3
Method in brief: as §1

[5] = compound: C1=CC=C(C=C1)C2=NC(=C(N2)C3=CC=NC=C3)C4=CC(=C(C=C4)Cl)O
Method in brief: as §1

[6] = compound: C1=CC=C2C(=C1)C3=NNC4=CC=CC(=C43)C2=O
Method in brief: as §1

[7] = compound: C1CCN(C1)C(=O)NC2=CC=CC(=C2)NC3=NC=C(C(=N3)NCCC4=CN=CN4)Br
Method in brief: as §1

[8] = compound: C1CN(CCC1(CC2=CC=C(C=C2)Cl)N)C3=NC=NC4=C3C=CN4
Method in brief: as §1

IRAK-1-4 Inhibitor I = compound: C1COCCN1CCN2C3=CC=CC=C3N=C2NC(=O)C4=CC(=CC=C4)[N+](=O)[O-] [IRAK-1-4 Inhibitor I]
Method in brief: as §1

UniProt O14744, sequence (O14744 whole entry, looked up): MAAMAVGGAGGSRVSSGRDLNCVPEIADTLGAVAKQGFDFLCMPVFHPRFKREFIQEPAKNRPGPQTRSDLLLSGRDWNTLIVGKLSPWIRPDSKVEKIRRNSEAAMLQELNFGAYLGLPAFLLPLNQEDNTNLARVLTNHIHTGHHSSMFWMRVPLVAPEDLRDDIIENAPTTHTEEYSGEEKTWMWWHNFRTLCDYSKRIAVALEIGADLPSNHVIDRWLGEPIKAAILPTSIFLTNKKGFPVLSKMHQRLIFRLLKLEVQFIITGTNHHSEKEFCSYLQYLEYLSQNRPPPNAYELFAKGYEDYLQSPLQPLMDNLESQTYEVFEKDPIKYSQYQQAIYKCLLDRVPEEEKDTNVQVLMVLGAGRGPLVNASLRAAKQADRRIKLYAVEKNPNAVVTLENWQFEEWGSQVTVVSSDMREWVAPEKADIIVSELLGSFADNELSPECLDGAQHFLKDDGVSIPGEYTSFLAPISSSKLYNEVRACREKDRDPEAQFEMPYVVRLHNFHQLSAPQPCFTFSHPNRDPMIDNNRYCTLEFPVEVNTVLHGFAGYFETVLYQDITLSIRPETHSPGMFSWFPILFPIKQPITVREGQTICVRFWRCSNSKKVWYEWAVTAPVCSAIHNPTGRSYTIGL
UniProt Q9UHX1, sequence (Q9UHX1 whole entry, looked up): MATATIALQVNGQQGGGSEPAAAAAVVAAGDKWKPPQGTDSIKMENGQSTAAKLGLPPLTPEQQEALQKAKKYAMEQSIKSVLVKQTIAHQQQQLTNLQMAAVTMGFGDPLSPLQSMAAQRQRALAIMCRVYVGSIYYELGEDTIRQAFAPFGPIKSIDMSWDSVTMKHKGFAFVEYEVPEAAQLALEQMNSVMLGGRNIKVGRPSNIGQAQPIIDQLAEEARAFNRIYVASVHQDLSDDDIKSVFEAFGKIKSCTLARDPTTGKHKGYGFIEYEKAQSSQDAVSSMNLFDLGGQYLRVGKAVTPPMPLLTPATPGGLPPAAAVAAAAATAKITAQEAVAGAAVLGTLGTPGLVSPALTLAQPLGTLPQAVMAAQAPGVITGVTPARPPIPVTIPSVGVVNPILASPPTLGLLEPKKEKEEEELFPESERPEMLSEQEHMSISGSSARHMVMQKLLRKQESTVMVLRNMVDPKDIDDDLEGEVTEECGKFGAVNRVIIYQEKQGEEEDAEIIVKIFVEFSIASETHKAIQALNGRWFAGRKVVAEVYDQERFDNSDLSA
UniProt O94906, sequence (O94906 whole entry, looked up): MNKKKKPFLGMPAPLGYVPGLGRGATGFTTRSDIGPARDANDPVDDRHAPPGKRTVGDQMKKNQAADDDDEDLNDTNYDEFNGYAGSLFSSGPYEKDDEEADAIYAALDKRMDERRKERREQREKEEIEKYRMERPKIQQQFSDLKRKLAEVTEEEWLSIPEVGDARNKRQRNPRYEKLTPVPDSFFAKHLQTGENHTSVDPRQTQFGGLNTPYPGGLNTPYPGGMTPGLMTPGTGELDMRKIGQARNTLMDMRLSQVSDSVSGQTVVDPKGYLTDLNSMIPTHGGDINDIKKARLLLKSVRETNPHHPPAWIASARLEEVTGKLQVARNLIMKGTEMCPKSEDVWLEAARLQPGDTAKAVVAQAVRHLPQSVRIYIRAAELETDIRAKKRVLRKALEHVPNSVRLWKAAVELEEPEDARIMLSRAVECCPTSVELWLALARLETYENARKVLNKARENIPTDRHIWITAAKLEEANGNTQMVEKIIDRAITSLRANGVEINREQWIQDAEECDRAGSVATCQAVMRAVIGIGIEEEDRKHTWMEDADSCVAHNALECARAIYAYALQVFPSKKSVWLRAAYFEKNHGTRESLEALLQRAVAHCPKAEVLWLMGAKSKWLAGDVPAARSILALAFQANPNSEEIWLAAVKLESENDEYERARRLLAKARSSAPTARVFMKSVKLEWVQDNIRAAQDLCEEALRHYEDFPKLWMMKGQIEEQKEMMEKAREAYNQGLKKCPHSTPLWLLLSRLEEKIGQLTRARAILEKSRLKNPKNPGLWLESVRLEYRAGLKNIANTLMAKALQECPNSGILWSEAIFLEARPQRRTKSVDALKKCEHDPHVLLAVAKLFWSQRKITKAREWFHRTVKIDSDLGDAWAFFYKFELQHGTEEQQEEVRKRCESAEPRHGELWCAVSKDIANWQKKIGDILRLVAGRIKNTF
UniProt Q9Y446, sequence (Q9Y446 whole entry, looked up): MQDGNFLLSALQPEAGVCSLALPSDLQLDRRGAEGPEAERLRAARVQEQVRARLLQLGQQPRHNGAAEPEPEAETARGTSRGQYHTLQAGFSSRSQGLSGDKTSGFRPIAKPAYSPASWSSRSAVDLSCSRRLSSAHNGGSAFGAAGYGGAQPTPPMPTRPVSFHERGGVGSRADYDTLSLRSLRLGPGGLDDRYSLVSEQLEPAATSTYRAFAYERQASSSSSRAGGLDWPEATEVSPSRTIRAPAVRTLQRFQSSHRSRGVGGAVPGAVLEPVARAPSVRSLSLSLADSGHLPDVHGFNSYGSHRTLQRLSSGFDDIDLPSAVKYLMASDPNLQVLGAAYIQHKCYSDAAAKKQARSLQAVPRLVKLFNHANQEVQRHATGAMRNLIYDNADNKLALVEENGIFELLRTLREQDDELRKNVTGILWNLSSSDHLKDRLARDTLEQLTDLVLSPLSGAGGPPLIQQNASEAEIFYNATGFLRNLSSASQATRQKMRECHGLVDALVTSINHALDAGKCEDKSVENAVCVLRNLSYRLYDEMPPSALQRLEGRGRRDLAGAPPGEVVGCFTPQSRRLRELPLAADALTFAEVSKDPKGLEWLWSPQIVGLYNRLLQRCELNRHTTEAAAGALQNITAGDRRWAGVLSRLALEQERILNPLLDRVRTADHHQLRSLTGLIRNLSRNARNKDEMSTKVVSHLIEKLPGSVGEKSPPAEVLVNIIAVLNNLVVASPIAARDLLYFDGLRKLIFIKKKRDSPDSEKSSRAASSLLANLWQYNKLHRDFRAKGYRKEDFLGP
UniProt Q99541, sequence (Q99541 whole entry, looked up): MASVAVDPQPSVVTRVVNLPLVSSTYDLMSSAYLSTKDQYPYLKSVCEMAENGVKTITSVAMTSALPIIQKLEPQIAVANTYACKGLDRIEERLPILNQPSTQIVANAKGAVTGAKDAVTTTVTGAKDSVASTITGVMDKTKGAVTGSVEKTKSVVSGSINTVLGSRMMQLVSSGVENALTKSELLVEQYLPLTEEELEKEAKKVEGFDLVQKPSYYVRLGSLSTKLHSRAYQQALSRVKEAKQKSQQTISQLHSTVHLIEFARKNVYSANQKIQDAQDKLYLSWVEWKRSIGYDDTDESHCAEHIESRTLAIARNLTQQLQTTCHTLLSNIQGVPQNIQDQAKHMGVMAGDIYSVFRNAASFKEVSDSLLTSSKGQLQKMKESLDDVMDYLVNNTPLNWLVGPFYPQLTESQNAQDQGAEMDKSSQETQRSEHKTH
UniProt O00264, sequence (O00264 whole entry, looked up): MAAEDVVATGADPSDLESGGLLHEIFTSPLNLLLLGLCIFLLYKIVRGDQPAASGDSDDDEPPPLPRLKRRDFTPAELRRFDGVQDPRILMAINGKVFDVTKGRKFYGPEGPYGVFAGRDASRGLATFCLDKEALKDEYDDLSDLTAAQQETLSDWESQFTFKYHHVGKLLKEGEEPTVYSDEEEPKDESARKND
UniProt Q9BZL6, sequence (Q9BZL6 whole entry, looked up): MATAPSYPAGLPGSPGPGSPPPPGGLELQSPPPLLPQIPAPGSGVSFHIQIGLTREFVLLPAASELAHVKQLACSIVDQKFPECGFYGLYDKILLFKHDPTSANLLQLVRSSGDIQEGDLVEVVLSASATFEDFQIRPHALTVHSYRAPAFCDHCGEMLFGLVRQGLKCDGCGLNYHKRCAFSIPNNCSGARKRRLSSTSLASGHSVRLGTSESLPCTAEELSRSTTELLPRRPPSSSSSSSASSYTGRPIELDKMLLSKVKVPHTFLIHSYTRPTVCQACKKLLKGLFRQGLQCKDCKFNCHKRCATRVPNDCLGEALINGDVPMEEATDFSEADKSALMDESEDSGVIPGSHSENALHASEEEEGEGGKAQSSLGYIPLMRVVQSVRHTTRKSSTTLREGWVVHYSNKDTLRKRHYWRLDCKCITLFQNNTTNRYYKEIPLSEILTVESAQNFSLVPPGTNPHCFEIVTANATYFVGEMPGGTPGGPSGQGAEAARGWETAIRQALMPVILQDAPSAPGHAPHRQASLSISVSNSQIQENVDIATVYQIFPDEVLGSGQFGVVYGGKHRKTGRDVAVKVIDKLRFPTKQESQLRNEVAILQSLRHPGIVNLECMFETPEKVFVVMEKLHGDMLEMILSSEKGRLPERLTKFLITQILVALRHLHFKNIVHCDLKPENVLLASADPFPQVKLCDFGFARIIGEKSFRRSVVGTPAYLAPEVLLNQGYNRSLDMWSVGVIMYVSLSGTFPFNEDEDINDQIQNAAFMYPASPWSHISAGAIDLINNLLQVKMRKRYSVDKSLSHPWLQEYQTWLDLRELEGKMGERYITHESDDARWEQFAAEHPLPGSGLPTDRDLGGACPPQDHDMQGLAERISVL
UniProt O43741, sequence (O43741 whole entry, looked up): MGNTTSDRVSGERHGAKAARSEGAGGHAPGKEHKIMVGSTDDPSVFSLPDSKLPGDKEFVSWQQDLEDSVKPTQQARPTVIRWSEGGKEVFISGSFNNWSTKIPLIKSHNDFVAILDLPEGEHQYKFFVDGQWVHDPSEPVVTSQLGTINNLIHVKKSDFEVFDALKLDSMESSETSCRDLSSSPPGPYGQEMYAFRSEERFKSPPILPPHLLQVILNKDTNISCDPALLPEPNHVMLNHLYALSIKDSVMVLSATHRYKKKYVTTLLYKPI
UniProt Q9UMR5, sequence (Q9UMR5 whole entry, looked up): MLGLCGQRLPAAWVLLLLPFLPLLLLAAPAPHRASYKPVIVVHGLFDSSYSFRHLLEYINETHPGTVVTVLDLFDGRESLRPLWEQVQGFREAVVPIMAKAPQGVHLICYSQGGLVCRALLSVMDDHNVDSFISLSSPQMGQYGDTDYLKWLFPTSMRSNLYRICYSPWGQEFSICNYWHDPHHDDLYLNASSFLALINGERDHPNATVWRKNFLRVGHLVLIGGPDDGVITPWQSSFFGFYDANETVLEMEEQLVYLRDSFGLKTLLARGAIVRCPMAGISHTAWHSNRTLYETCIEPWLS

| Target | log2 fold change (erlotinib) | log2 fold change [1] | log2 fold change [2] | log2 fold change [3] | log2 fold change [4] | log2 fold change [5] | log2 fold change [6] | log2 fold change [7] | log2 fold change [8] | log2 fold change (IRAK-1-4 Inhibitor I) |
| --- | --- | --- | --- | --- | --- | --- | --- | --- | --- | --- |
| PPIL2 (UniProt Q13356) | -0.03 | 0.02 | 0.007 | 0.021 | -0.002 | 0.039 | -0.045 | -0.036 | 0.003 | -0.016 |
| PEF1 (UniProt Q9UBV8) | -0.01 | 0.012 | -0.014 | -0.001 | -0.039 | -0.012 | -0.021 | -0.016 | 0.056 | 0.025 |
| POLD3 (UniProt Q15054) | 0.015 | 0.002 | -0.006 | -0.003 | -0.048 | 0.01 | -0.048 | -0.058 | -0.012 | -0.035 |
| PIR (UniProt O00625) | 0.017 | -0.212 | 0.01 | 0.034 | -0.034 | 0.006 | 0.151 | 0.014 | 0.027 | -0.02 |
| PCIF1 (UniProt Q9H4Z3) | -0.011 | 0.067 | -0.008 | 0.042 | 0.102 | -0.015 | 0.014 | -0.011 | -0.033 | -0.041 |
| PPM1H (UniProt Q9ULR3) | -0.048 | -0.045 | 0.25 (active) | 0.021 | -0.049 | 0.009 | 0.011 | -0.039 | 0.101 | 0.037 |
| PRKD2 isoform 3 (UniProt Q9BZL6) | 0.085 | -0.047 | 0.031 | -0.112 | 0.028 | 0.014 | -0.037 | -0.175 | -0.009 | 0.021 |
| PPIL3 (UniProt Q9H2H8) | 0.022 | 0.071 | 0 | -0.016 | -0.039 | -0.012 | -0.028 | -0.004 | 0.071 | 0.03 |
| PPT2 isoform 3 (UniProt Q9UMR5) | 0.038 | -0.113 | 0.001 | 0.014 | -0.012 | -0.057 | 0.042 | 0.01 | 0.043 | 0.122 |
| PGRMC1 (UniProt O00264) | -0.032 | -0.378 | 0.025 | -0.029 | 0.003 | 0.018 | -0.004 | 0.008 | 0.013 | -0.005 |
| PRKACB isoform 2 (UniProt P22694) | -0.033 | -0.03 | -0.03 | 0.04 | -0.028 | -0.019 | 0.129 | 0.352 (active) | 0.354 (active) | 0.009 |
| PIP4K2C (UniProt Q8TBX8) | 0.104 | -0.289 | 0.033 | 0.004 | 0.496 (active) | 0.137 | 0.127 | 0.231 | -0.055 | -0.005 |
| PCBP2 (UniProt H3BRU6) | 0.094 | -0.272 | 0.166 | 0.061 | -0.057 | -0.034 | -0.15 | -0.196 | -0.096 | 0.009 |
| PTP4A1 (UniProt Q93096) | -0.005 | 0.01 | 0.014 | -0.001 | -0.013 | -0.022 | -0.086 | 0.05 | -0.066 | -0.014 |
| PRMT5 (UniProt O14744) | 0.002 | 0 | 0.032 | 0.006 | 0.007 | 0.017 | 0.017 | 0.012 | 0.019 | 0.003 |
| POLB (UniProt P06746) | 0.012 | 0.009 | 0.075 | 0.069 | -0.022 | 0.019 | -0.061 | -0.019 | 0.026 | -0.062 |
| PPP3CA isoform 2 (UniProt Q08209) | -0.005 | -0.037 | 0.045 | -0.036 | -0.014 | 0.014 | -0.006 | 0.082 | -0.026 | -0.01 |
| PLIN2 (UniProt Q99541) | 0.013 | 0.024 | -0.093 | 0.004 | 0.028 | -0.015 | -0.045 | 0.021 | -0.042 | 0 |
| PKP3 isoform 2 (UniProt Q9Y446) | 0.063 | -0.011 | 0.042 | 0.009 | 0.006 | -0.011 | -0.02 | -0.011 | -0.013 | 0.015 |
| POGK (UniProt Q9P215) | 0.052 | 0.053 | 0.034 | -0.059 | -0.023 | 0.104 | -0.03 | 0 | 0.022 | 0.025 |
| PDE2A (UniProt O00408) | -0.015 | 0.082 | 0.12 | -0.337 | -0.055 | 0.249 | -0.257 | 0.001 | -0.027 | 0.18 |
| PUF60 isoform 2 (UniProt Q9UHX1) | 0.102 | -0.094 | 0.083 | -0.019 | -0.064 | -0.088 | -0.005 | -0.045 | 0.033 | -0.011 |
| PUM1 isoform 3 (UniProt Q14671) | -0.025 | 0.051 | 0.06 | -0.028 | 0.02 | -0.052 | -0.033 | 0.01 | 0.013 | 0.011 |
| PRPF6 (UniProt O94906) | 0.018 | 0.038 | -0.003 | -0.035 | 0.001 | 0.037 | -0.018 | -0.056 | -0.032 | -0.046 |
| PFKFB3 isoform 4 (UniProt Q16875) | -0.006 | -0.021 | 0.028 | -0.033 | 0.011 | -0.034 | -0.035 | 0.032 | 0.002 | 0.004 |
| PIK3CB (UniProt P42338) | -0.024 | -0.014 | -0.045 | 0.159 | 0.412 | 0.019 | 0.095 | 0.002 | 0.052 | 0.037 |
| PRKAB2 (UniProt O43741) | -0.032 | -0.165 | 0.096 | -0.041 | 0.031 | 0.039 | 0.153 | 0.196 | 0.042 | 0.24 |
| PRKRA (UniProt O75569) | 0.016 | -0.1 | -0.061 | -0.01 | 0.08 | 0.012 | -0.012 | -0.074 | 0.018 | 0.033 |
| PPIE (UniProt Q9UNP9) | 0.005 | -0.022 | 0.064 | 0.031 | -0.008 | 0.001 | -0.002 | -0.025 | 0.025 | -0.019 |

Reference: the supplement of paper PMC10849652
